INHIBITION data for 56 compounds are collected here from ChEMBL document CHEMBL4513216, “Probing the Open Global Health Chemical Diversity Library for Multistage-Active Starting Points for Next-Generation Antimalarials” (ACS Infect Dis, 2020).

Hit rate of the full screen: of about 69,000 compounds, about 8,600 (12%) showed an effect of 50% or more. The sample holds strong results, similar compounds and a random draw of the others, so the mix is not that of the screen.

This assay deals with Plasmodium berghei. Kind of assay: Screen against P. berghei liver stage (PbLuc), transformed with Luciferase, at 10uM. It counts as functional, HepG2. The settings on record: tested at 10 uM.
In the case of `CO[C@@H]1CCN(S(=O)(=O)c2cn(C)cn2)[C@H]1Cc1ccncc1`, the INHIBITION is recorded as 39.4%. Under `CCn1cc(CN2CCCN(C(=O)c3ccoc3C)CC2)cn1` stands -19.9%. For the compound `O=C(c1cc2ccccc2c(=O)[nH]1)N1CCN(CCO)CC1`, the INHIBITION was 2.32%.

Turning to `Cc1ccc2c(c1)OC(C)CN2C(=O)CCc1cscn1` (stereo unspecified), the INHIBITION came to 9.04%. In the case of `Cc1ccc(CN2C[C@@H]3C[C@H](C(=O)Nc4cccnc4)[C@H](C2)O3)cc1`, the INHIBITION is 64.9%. Under `NC(=O)CN1CCCN(C(=O)CCOc2ccccc2Cl)CC1` stands 29.7%; under `Cc1cc(CN(C)Cc2csc(-c3cccs3)n2)n[nH]1`, 57%; under `Cc1ccc2[nH]c(=O)c(CNCCCN3CCOCC3)cc2c1`, -37%. Take `COc1cc(CNCC2CNc3ccnn3C2)ccn1` (stereo unspecified): the INHIBITION is 23.7%. In the case of `CS(=O)(=O)c1cc(S(N)(=O)=O)ccc1NCC1CCCO1` (stereo unspecified), the INHIBITION is 30%. As to `COc1cccc(CC2(C(=O)O)CCN(c3ccc(Cl)cn3)CC2)c1`, the INHIBITION is on record as 30.8%. In the case of `CCc1c(C)nc2cc(C3CCN(Cc4cccnc4)C3)nn2c1O` (stereo unspecified), the INHIBITION is on record as -33.4%. Regarding `COc1ccc(CCNC(=O)C(C)Nc2cc(C)ccc2C)cc1` (stereo unspecified), the INHIBITION is reported as 44.9%.

Turning to `CC(Cn1cccn1)NCc1csc(COc2ccccc2)n1` (stereo unspecified), the INHIBITION came out at -2.53%. On to `Cc1nc(C(C)NC(=O)c2cn(CCC3CCCCC3)nn2)n[nH]1` (stereo unspecified), for which the INHIBITION is on record as 5.75%.

With `O=C(Nc1ccc(Cl)cn1)C1CCCN(Cc2ccccn2)C1` (stereo unspecified), the INHIBITION is given as 15.7%. Consider `CNC(=O)CN1CC[C@H]2CN(C(=O)c3ccc(C)cc3)C[C@H]2C1`, for which the INHIBITION is -99.2%. Under `Cc1nnc(SCCNc2cc(C3CC3)ncn2)s1` stands 4.52%; under `N#Cc1cccc(OCCN2CCn3c(nnc3C3CC3)C2)c1`, -1.14%; under `CC(C(=O)N1CCC(Nc2cccnn2)CC1)n1cccn1` (stereo unspecified), 45.7%. For the compound `CC(C)CC(C)NCc1cccnc1N1CCN(c2ccccn2)CC1` (stereo unspecified), the INHIBITION stood at 9.56%.

In the case of `O=C(c1ccnnc1)N1C[C@@H](OCc2cccnc2)[C@H]2OCCC[C@H]21`, the INHIBITION is listed as 37.1%. For `N#Cc1cccc(CN2CCCC2Cn2cccn2)c1` (stereo unspecified), the INHIBITION stood at -11.4%. The figure for `O=C(c1ccc(Cl)s1)N1CCC2(COc3ncccc3S(=O)(=O)N2)C1` (stereo unspecified) is 2.69%; for `COc1ccc(CN(C)[C@@H]2COC[C@H]2c2ccc(F)cc2)cc1` it is 34.3%. For the compound `Cc1nccn1CC1CCCN(Cc2ccc(-c3cccnc3)cc2)C1` (stereo unspecified), the INHIBITION worked out at 66.7%.

`Cc1cnc(-c2nc(NC3CC3)ncc2-c2onc(C)c2C)cn1`: the INHIBITION is 0.301%. The figure for `CCCNC(=O)CN1CCC(NCc2csc(C(C)C)n2)CC1` is -16.8%; for `c1cn(CCc2c[nH]cn2)c(-c2cc(CN3CCCC3)cs2)n1` it is 60%. With `COCCN(Cc1ccoc1)S(=O)(=O)c1ccc(OC)c(Cl)c1`, the INHIBITION is recorded as 25.4%. Regarding `CCS(=O)(=O)N1CCc2ccc(NC(=O)Nc3ccc(F)cc3F)cc21`, the INHIBITION came to 72.6%. The figure for `CC(c1ncc(-c2ccccc2)o1)N1CCN(C(=O)N(C)C)CC1` (stereo unspecified) is 48.2%; for `CCN1CCC(NC(=O)CN2CC(n3nc(C)cc3C)C2)CC1` it is 23.5%; for `Cn1cc(CN2CCCCC2c2ccc(-c3cccc(F)c3)nc2)cn1` (stereo unspecified) it is 62.9%. The figure for `O=C(CCNc1ccccc1)NC1CCN(C(=O)C2CCCCC2)CC1` is 27.6%; for `O=C(C1CC1)N1CCC2(CCN(Cc3cccc(F)c3)CC2)CC1` it is -13.4%; for `COc1ncc(Cl)c(NCc2ccc([S+](C)[O-])cc2)n1` (stereo unspecified) it is 61.1%. Turning to `CCNC(=O)CNCc1c(C(C)C)nn(C)c1N1CCOCC1`, the INHIBITION was 11.35%. The figure for `Cc1nccn1C1CCCN(C(=O)c2ccc3nncn3c2)C1` (stereo unspecified) is 40.2%; for `COc1ccccc1OC1CCN(C(=O)CCCN2CCOCC2)CC1` it is 23.8%; for `Cc1ccccc1N1CCCN(c2ccncn2)CC1` it is 80.7%. In the case of `CS(=O)(=O)N1CCC(NC(=O)COc2ccc(Cl)c(Cl)c2)CC1`, the INHIBITION was determined as 27.4%. Turning to `CN(C)CCOCc1cncc2c1CCN(Cc1ccccn1)C2`, the INHIBITION is -8.51%.

For the compound `NC(=O)C1CCN(Cc2cc3c(cc2Br)OCCO3)C1` (stereo unspecified), the INHIBITION came to 71.3%. Under `CC(C)(C)C(=O)N1C[C@@H]2COC[C@]2(c2nnc(C3CC3)o2)C1` stands -9.54%; under `Cc1cnc2n(c1=O)C(CC(=O)NCc1cccnc1)CS2` (stereo unspecified), 40.9%; under `Cn1ccc(C(=O)NCc2cccc(Cn3ccnc3)c2)cc1=O`, 31.4%. Under `CC(CN1CCOCC1)NC(=O)N1CCN(S(C)(=O)=O)CC1` (stereo unspecified) stands -34.4%. For the compound `CC(=O)c1cccc(NC(=O)Cn2cc(I)cn2)c1`, the INHIBITION is listed as -1.58%. For the compound `Cc1nc(O)cc(C2CCN(Cc3ccc(F)c(F)c3)C2)n1` (stereo unspecified), the INHIBITION is given as 30.8%. In the case of `CCC(C)NC(=O)c1cccc(CNC(=O)CC(F)(F)F)c1` (stereo unspecified), the INHIBITION is given as -76.9%. The figure for `Cn1cncc1-c1nnc([C@H]2CCN(C3CCOCC3)C2)o1` is 4.61%; for `Cn1c(CCC(=O)N2CCCC3(CNC(=O)O3)C2)nc2cccnc21` (stereo unspecified) it is 22.5%.

As for `COc1cc(C2(C(=O)NC3CCN(C4CC4)CC3)CC2)ccc1C`, the INHIBITION came to 51.5%. On to `COc1ccc2c(C)c(C(=O)NC3CCN(S(C)(=O)=O)CC3)oc2c1`, for which the INHIBITION is -112%. For the compound `O=S(=O)(Cc1cc(-c2ccccc2)no1)CC1CCCO1` (stereo unspecified), the INHIBITION was determined as -73.1%.
